# Data as given in the supplement of paper PMC8728848.
# Only a selection was taken, and the strongest signals are over-represented in it overall.
# B1: DrGal9 (Danio rerio) (protein)
# chain: MAFYQQPPYYNPRIPFSGPIQGGLQDGKSIIISGRVLPGANRFHVNLQCGSHSEANVALHFNPRYEDTDYVVNNSYLNRTWGSEERKYESPFAQGQTFTLQILVAQDKYKISTNGRHFMDYKHRIPFTQVDTVAVEGMVEVNSVAFQNPAGFIPPQAGYAPQYAVPPGCGFPAFPSAPNYTIPHKTVMNGGLHPGKNIVINGVVNPNAKSIIFNLCYRSGIAFHYNPRFDENVVVRNTNQMEKWGAEERFGGLPFHKGQPFQVTISCNPQHYNVFVNGKQEHTYKHRYTKLNDIDILEICGDLQLTSVQA
# What was measured:
# Assay in all cases: glycan array binding signal (z-score within array); higher = stronger binding
# Conditions in all cases: glycan notation: IUPAC condensed, linker removed
# [1] = biological target: Fuc(a1-2)Gal(b1-3)GlcNAc(b1-3)[Neu5Ac(a2-6)Gal(b1-4)GlcNAc(b1-6)]Gal(b1-4)Glc
# Procedure, shortened: (§1)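 From the Consortium for Functional Glycomics database, 3228 arrays were curated, keeping only those whose protein sequence was available. Binding is given as a within-array Z-score averaged across arrays sharing a protein sequence and across linkers. Negative Z-scores can be read as non-binding.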
# [2] = biological target: Fuc(a1-2)Gal(b1-4)GlcNAc(b1-3)Gal(b1-4)GlcNAc(b1-2)Man(a1-3)[Fuc(a1-2)Gal(b1-4)GlcNAc(b1-3)Gal(b1-4)GlcNAc(b1-2)Man(a1-6)]Man(b1-4)GlcNAc(b1-4)GlcNAc
# Procedure, shortened: as §1
# [3] = biological target: Fuc(a1-2)Gal(b1-4)GlcNAc(b1-3)GalNAc
# Procedure, shortened: as §1
# [4] = biological target: Fuc(a1-2)Gal6S(b1-3)GlcNAc
# Procedure, shortened: as §1
# [5] = biological target: Fuc(a1-2)[Gal(a1-3)]Gal(b1-4)GlcNAc
# Procedure, shortened: as §1
# [6] = biological target: Fuc(a1-2)[Gal(a1-3)]Gal(b1-4)GlcNAc(b1-2)Man(a1-3)[Fuc(a1-2)[Gal(a1-3)]Gal(b1-4)GlcNAc(b1-2)Man(a1-6)]Man(b1-4)GlcNAc(b1-4)GlcNAc
# Procedure, shortened: as §1
# [7] = biological target: Fuc(a1-2)[GalNAc(a1-3)]Gal(b1-4)GlcNAc
# Procedure, shortened: as §1
# [8] = biological target: Fuc(a1-2)[GalNAc(a1-3)]Gal(b1-4)GlcNAc(b1-2)Man(a1-3)[Fuc(a1-2)[GalNAc(a1-3)]Gal(b1-4)GlcNAc(b1-2)Man(a1-6)]Man(b1-4)GlcNAc(b1-4)GlcNAc
# Procedure, shortened: as §1
# [9] = biological target: Fuc(a1-2)[GalNAc(a1-3)]Gal(b1-4)[Fuc(a1-3)]GlcNAc
# Procedure, shortened: as §1
# [10] = biological target: Fuc(a1-2)[GalNAc(a1-3)]Gal(b1-4)[Fuc(a1-3)]GlcNAc(b1-3)GalNAc
# Procedure, shortened: as §1
# [11] = biological target: Fuc(a1-3)[Gal(b1-4)]GlcNAc(b1-2)Man(a1-3)[Fuc(a1-3)[Gal(b1-4)]GlcNAc(b1-2)Man(a1-6)]Man(b1-4)GlcNAc(b1-4)GlcNAc
# Procedure, shortened: as §1
# Gal(a1-3)Gal = biological target: Gal(a1-3)Gal
# Procedure, shortened: as §1
# Gal(a1-4)Gal(b1-4)Glc = biological target: Gal(a1-4)Gal(b1-4)Glc
# Procedure, shortened: as §1
# Gal(b1-3)GalNAc = biological target: Gal(b1-3)GalNAc
# Procedure, shortened: as §1
# [12] = biological target: Gal(b1-3)GalNAc(b1-4)Gal(b1-4)Glc
# Procedure, shortened: as §1
# [13] = biological target: Gal(b1-3)GlcNAc(b1-3)Gal(b1-4)GlcNAc
# Procedure, shortened: as §1
# [14] = biological target: Gal(b1-3)GlcNAc(b1-3)Gal(b1-4)GlcNAc(b1-6)[Gal(b1-3)GlcNAc(b1-3)]Gal(b1-4)Glc
# Procedure, shortened: as §1
# [15] = biological target: Gal(b1-4)GlcNAc(b1-3)Gal(b1-4)GlcNAc(b1-2)Man(a1-3)[Gal(b1-4)GlcNAc(b1-3)Gal(b1-4)GlcNAc(b1-2)Man(a1-6)]Man(b1-4)GlcNAc(b1-4)[Fuc(a1-6)]GlcNAc
# Procedure, shortened: as §1
# [16] = biological target: Gal(b1-4)GlcNAc(b1-3)Gal(b1-4)GlcNAc(b1-2)[Gal(b1-4)GlcNAc(b1-3)Gal(b1-4)GlcNAc(b1-6)]Man(a1-6)[Gal(b1-4)GlcNAc(b1-3)Gal(b1-4)GlcNAc(b1-2)Man(a1-3)]Man(b1-4)GlcNAc(b1-4)GlcNAc
# Procedure, shortened: as §1
# [17] = biological target: Gal(b1-4)GlcNAc(b1-3)Gal(b1-4)GlcNAc(b1-3)Gal(b1-4)GlcNAc(b1-2)Man(a1-3)[Gal(b1-4)GlcNAc(b1-3)Gal(b1-4)GlcNAc(b1-3)Gal(b1-4)GlcNAc(b1-2)Man(a1-6)]Man(b1-4)GlcNAc(b1-4)[Fuc(a1-6)]GlcNAc
# Procedure, shortened: as §1
# [18] = biological target: Gal(b1-4)GlcNAc(b1-3)Gal(b1-4)GlcNAc(b1-3)Gal(b1-4)GlcNAc(b1-2)[Gal(b1-4)GlcNAc(b1-3)Gal(b1-4)GlcNAc(b1-3)Gal(b1-4)GlcNAc(b1-6)]Man(a1-6)[Gal(b1-4)GlcNAc(b1-3)Gal(b1-4)GlcNAc(b1-3)Gal(b1-4)GlcNAc(b1-2)Man(a1-3)]Man(b1-4)GlcNAc(b1-4)[Fuc(a1-6)]GlcNAc
# Procedure, shortened: as §1
# [19] = biological target: Gal(b1-4)GlcNAc(b1-3)Gal(b1-4)GlcNAc(b1-3)Gal(b1-4)GlcNAc(b1-3)Gal(b1-4)GlcNAc(b1-2)Man(a1-3)[Gal(b1-4)GlcNAc(b1-3)Gal(b1-4)GlcNAc(b1-3)Gal(b1-4)GlcNAc(b1-3)Gal(b1-4)GlcNAc(b1-2)Man(a1-6)]Man(b1-4)GlcNAc(b1-4)GlcNAc
# Procedure, shortened: as §1
# [20] = biological target: Gal(b1-4)GlcNAc(b1-3)Gal(b1-4)GlcNAc(b1-3)Gal(b1-4)GlcNAc(b1-3)Gal(b1-4)GlcNAc(b1-2)Man(a1-3)[Gal(b1-4)GlcNAc(b1-3)Gal(b1-4)GlcNAc(b1-3)Gal(b1-4)GlcNAc(b1-3)Gal(b1-4)GlcNAc(b1-2)Man(a1-6)]Man(b1-4)GlcNAc(b1-4)[Fuc(a1-6)]GlcNAc
# Procedure, shortened: as §1
# [21] = biological target: Gal(b1-4)GlcNAc(b1-3)Gal(b1-4)GlcNAc(b1-3)Gal(b1-4)GlcNAc(b1-3)Gal(b1-4)GlcNAc(b1-2)[Gal(b1-4)GlcNAc(b1-3)Gal(b1-4)GlcNAc(b1-3)Gal(b1-4)GlcNAc(b1-3)Gal(b1-4)GlcNAc(b1-6)]Man(a1-6)[Gal(b1-4)GlcNAc(b1-3)Gal(b1-4)GlcNAc(b1-3)Gal(b1-4)GlcNAc(b1-3)Gal(b1-4)GlcNAc(b1-2)Man(a1-3)]Man(b1-4)GlcNAc(b1-4)[Fuc(a1-6)]GlcNAc
# Procedure, shortened: as §1
# [22] = biological target: Gal(b1-4)GlcNAc(b1-3)Gal(b1-4)GlcNAc(b1-3)Gal(b1-4)GlcNAc(b1-3)Gal(b1-4)GlcNAc(b1-3)Gal(b1-4)GlcNAc(b1-2)Man(a1-3)[Gal(b1-4)GlcNAc(b1-3)Gal(b1-4)GlcNAc(b1-3)Gal(b1-4)GlcNAc(b1-3)Gal(b1-4)GlcNAc(b1-3)Gal(b1-4)GlcNAc(b1-2)Man(a1-6)]Man(b1-4)GlcNAc(b1-4)GlcNAc
# Procedure, shortened: as §1
# [23] = biological target: Gal(b1-4)GlcNAc(b1-3)Gal(b1-4)GlcNAc(b1-3)Gal(b1-4)GlcNAc(b1-3)Gal(b1-4)GlcNAc(b1-3)Gal(b1-4)GlcNAc(b1-2)[Gal(b1-4)GlcNAc(b1-3)Gal(b1-4)GlcNAc(b1-3)Gal(b1-4)GlcNAc(b1-3)Gal(b1-4)GlcNAc(b1-3)Gal(b1-4)GlcNAc(b1-6)]Man(a1-6)[Gal(b1-4)GlcNAc(b1-3)Gal(b1-4)GlcNAc(b1-3)Gal(b1-4)GlcNAc(b1-3)Gal(b1-4)GlcNAc(b1-3)Gal(b1-4)GlcNAc(b1-2)Man(a1-3)]Man(b1-4)GlcNAc(b1-4)[Fuc(a1-6)]GlcNAc
# Procedure, shortened: as §1
# [24] = biological target: Gal(b1-4)GlcNAc(b1-3)Gal(b1-4)GlcNAc(b1-6)[Gal(b1-3)]GalNAc
# Procedure, shortened: as §1
# [25] = biological target: Gal(b1-4)GlcNAc(b1-6)[Gal(b1-4)GlcNAc(b1-3)]GalNAc
# Procedure, shortened: as §1
# GalNAc(a1-3)Gal = biological target: GalNAc(a1-3)Gal
# Procedure, shortened: as §1
# [26] = biological target: GlcNAc(a1-6)Gal(b1-4)GlcNAc
# Procedure, shortened: as §1
binder,measurement,setting,value
B1,glycan array binding signal (z-score),[1],-0.123
same,glycan array binding signal (z-score),[2],3.83
same,glycan array binding signal (z-score),[3],-0.32
same,glycan array binding signal (z-score),[4],-0.391
same,glycan array binding signal (z-score),[5],0.599
same,glycan array binding signal (z-score),[6],3.36
same,glycan array binding signal (z-score),[7],-0.391
same,glycan array binding signal (z-score),[8],-0.329
same,glycan array binding signal (z-score),[9],-0.36
same,glycan array binding signal (z-score),[10],-0.336
same,glycan array binding signal (z-score),[11],-0.409
same,glycan array binding signal (z-score),Gal(a1-3)Gal,-0.376
same,glycan array binding signal (z-score),Gal(a1-4)Gal(b1-4)Glc,-0.356
same,glycan array binding signal (z-score),Gal(b1-3)GalNAc,-0.351
same,glycan array binding signal (z-score),[12],-0.117
same,glycan array binding signal (z-score),[13],-0.053
same,glycan array binding signal (z-score),[14],1.3
same,glycan array binding signal (z-score),[15],5.22
same,glycan array binding signal (z-score),[16],0.373
same,glycan array binding signal (z-score),[17],4.02
same,glycan array binding signal (z-score),[18],4.33
same,glycan array binding signal (z-score),[19],3.48
same,glycan array binding signal (z-score),[20],3.44
same,glycan array binding signal (z-score),[21],3.19
same,glycan array binding signal (z-score),[22],3.05
same,glycan array binding signal (z-score),[23],3.6
same,glycan array binding signal (z-score),[24],0.054
same,glycan array binding signal (z-score),[25],-0.007
same,glycan array binding signal (z-score),GalNAc(a1-3)Gal,-0.402
same,glycan array binding signal (z-score),[26],-0.386
